Source: PubChem BioAssay (NCATS)
Inconclusive results are not listed. The source made the active and inactive calls. Unless noted, the call rests on the fitted dose curve; in most records, active means well fitted activation curve with a large enough effect in the main read-out, with a control signal flat (not every such curve was filed as active); inconclusive means small, poorly fitted or top-dose-only effect, or effect the other way, or a change in a side signal; inactive means flat fitted curve, though single readings scatter.

The compounds below were run against Mitogen-activated protein kinase 10 (Mus musculus) (UniProt Q61831) (assay: JNK3 AlphaScreen Assay (AID 530; active means well fitted curve in either direction with a large enough effect, not every such curve was filed as active;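 further: kinase came from lysate of stimulated human HepG2 cells; signal reports phosphorylation of biotinylated GST-cJun 1-79 at Ser73 with 10 µM ATP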)). Details: JNK3 lysate, c-Jun phosphorylation; series mostly up to 57.1 µM.
Procedure, shortened: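 Biotinylated GST-cJun(1-79) served as substrate for JNK3 in HepG2 lysates stimulated with IL-1beta and TNF-alpha. ATP was 10 uM final, pH 7.6. Ser73 phosphorylation was quantified by AlphaScreen (680 nm excitation).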

outcome, inactive:
COC(=O)[C@@]1(Cc2ccccc2)[C@H]2c3cc(C(=O)N(C)C)n(Cc4ccc(OC)c(OC)c4)c3C[C@H]2CN1C(=O)c1ccccc1
C[C@@H](C(=O)N[C@@H](CO)Cc1ccccc1)[C@@H]1C[C@@]1(C)[C@@H](NC(=O)OCc1ccccc1)c1ccccc1
CNC(=O)C1(C)C=CCN1C(=O)OC (centres undefined)
C[C@@H](C(=O)N[C@@H](CO)Cc1ccccc1)[C@H]1C[C@]1(C)[C@H](NC(=O)OCc1ccccc1)c1ccccc1
COC(=O)[C@@]1(Cc2ccc(OC)cc2)[C@H]2c3cc(C(=O)N4CCCC4)n(C[C@H](O)CO)c3C[C@H]2CN1C(=O)c1ccccc1
Cc1ccc(CNC(=O)[C@H](C)[C@@H]2C[C@@]2(C)[C@@H](NC(=O)OCc2ccccc2)c2ccccc2)c(F)c1F
COC(=O)[C@@]1(Cc2ccc(OC)cc2)[C@H]2c3cc(C(=O)N(C)C)n(Cc4ccc(S(C)(=O)=O)cc4)c3C[C@H]2CN1C(=O)c1ccccc1
COC(=O)[C@H]1C[C@@H]1[C@H](NS(=O)(=O)c1ccc2ccccc2c1)c1ccccc1

These compounds were tested against 3',5'-cyclic-AMP phosphodiesterase 4B (Homo sapiens) (UniProt Q07343) (assay: qHTS Assay for Inhibitors of PDE-IV (AID 607)). Details: HEK293 ACTOne CNG channel cells, membrane potential fluorescence; series mostly up to 22.9 µM.
3',5'-cyclic-AMP phosphodiesterase 4B (Homo sapiens), sequence (Q07343 whole entry, looked up): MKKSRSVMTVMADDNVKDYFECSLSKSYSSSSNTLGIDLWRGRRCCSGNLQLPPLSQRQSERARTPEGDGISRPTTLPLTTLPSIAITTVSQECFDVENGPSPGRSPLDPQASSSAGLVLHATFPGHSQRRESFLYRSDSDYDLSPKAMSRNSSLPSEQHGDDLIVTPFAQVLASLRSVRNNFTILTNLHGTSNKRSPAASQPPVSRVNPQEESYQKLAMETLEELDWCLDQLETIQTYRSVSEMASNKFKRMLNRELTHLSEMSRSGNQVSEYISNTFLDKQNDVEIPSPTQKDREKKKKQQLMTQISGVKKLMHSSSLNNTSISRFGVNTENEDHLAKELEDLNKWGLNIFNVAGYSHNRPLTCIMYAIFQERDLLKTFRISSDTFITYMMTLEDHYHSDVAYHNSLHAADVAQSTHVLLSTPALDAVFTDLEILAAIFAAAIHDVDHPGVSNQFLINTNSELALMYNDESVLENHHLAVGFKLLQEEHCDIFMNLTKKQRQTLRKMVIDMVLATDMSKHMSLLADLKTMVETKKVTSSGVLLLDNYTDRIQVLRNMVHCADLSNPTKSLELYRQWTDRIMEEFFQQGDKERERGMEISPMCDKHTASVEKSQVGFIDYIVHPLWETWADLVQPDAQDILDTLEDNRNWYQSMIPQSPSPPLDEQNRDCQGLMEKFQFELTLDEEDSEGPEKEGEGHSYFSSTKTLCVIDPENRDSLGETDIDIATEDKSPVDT
Procedure, shortened: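 Cell-based read-out of cAMP via a modified cyclic nucleotide-gated channel and membrane potential dye (535/590 nm) in HEK293 cells expressing PDE4 endogenously. Compounds tested up to 22.9 uM final; 100 uM RO 20-1724 reference.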

outcome, inactive:
COC(=O)[C@@]1(Cc2ccc(F)cc2)[C@H]2c3cc(C(=O)N4CCCC4)n(CCc4ccccn4)c3C[C@H]2CN1C(=O)c1ccccc1
COC(=O)[C@@]1(Cc2ccc(OC)cc2)[C@H]2c3cc(C(=O)N(C)C)n(Cc4c(CO)[nH]cc(C)c4=O)c3C[C@H]2CN1C(=O)c1ccccc1
C[C@@H](C(=O)NCC1CC1)[C@H]1C[C@]1(C)[C@H](NC(=O)OCc1ccccc1)c1ccccc1
COC(=O)[C@@H]1C[C@H]1[C@@H](NS(=O)(=O)c1ccccc1)c1ccccc1
COC(=O)[C@@]1(Cc2ccc(F)cc2)[C@H]2c3cc(C(=O)N(C)C)n(CCSCCO)c3C[C@H]2CN1C(=O)c1ccccc1
COC(=O)[C@@]1(Cc2ccc(F)cc2)[C@H]2c3cc(C(=O)N(C)C)n(CCO)c3C[C@H]2CN1C(=O)c1ccccc1
COCCNC(=O)[C@H]1C[C@@H]1[C@H](NP(=O)(c1ccccc1)c1ccccc1)c1ccccc1
C[C@@H](C(=O)NCC1CC1)[C@@H]1C[C@@]1(C)[C@@H](NC(=O)OCc1ccccc1)c1ccccc1
C[C@@H](C(=O)Nc1ccc2ccccc2c1)[C@H]1C[C@]1(C)[C@H](NC(=O)c1cccnc1)c1ccccc1
COC(=O)[C@@]1(Cc2ccc(F)cc2)[C@H]2c3cc(C(=O)N(C)C)n(CCc4ccc(OC)c(Br)c4)c3C[C@H]2CN1C(=O)c1ccccc1
CS(=O)(=O)c1ccc(CNC(=O)[C@H]2C[C@@H]2[C@H](NP(=O)(c2ccccc2)c2ccccc2)c2ccccc2)cc1
COC(=O)[C@@]1(Cc2ccc(F)cc2)[C@H]2c3cc(C(=O)N4CCCC4)n(Cc4cc(F)cc5c4OCOC5)c3C[C@H]2CN1C(=O)c1ccccc1
COC(=O)[C@@]1(Cc2ccc(F)cc2)[C@H]2c3cc(C(=O)N4CCCC4)n(CCSCCO)c3C[C@H]2CN1C(=O)c1ccccc1
COC(=O)[C@@]1(Cc2ccc(OC)cc2)[C@H]2c3cc(C(=O)N(C)C)n(Cc4ccccn4)c3C[C@H]2CN1C(=O)c1ccccc1
C/C(=C\C1CCCCC1)C(NC(=O)c1cccnc1)c1ccc(-c2ccccc2)cc1 (centres undefined)
COC(=O)[C@@]1(Cc2ccc(F)cc2)[C@H]2c3cc(C(=O)N(C)C)n(CCF)c3C[C@H]2CN1C(=O)c1ccccc1
COC(=O)[C@@]1(Cc2ccc(F)cc2)[C@H]2c3cc(C(=O)N(C)C)n(CCc4ccc(O)c(O)c4)c3C[C@H]2CN1C(=O)c1ccccc1
COC(=O)[C@@]1(Cc2ccccc2)[C@H]2c3cc(C(=O)N(C)C)n(CCO)c3C[C@H]2CN1C(=O)c1ccccc1
COC(=O)[C@@]1(Cc2ccc(OC)cc2)[C@H]2c3cc(C(=O)N(C)C)n(Cc4ccc(OC)c(OC)c4)c3C[C@H]2CN1C(=O)c1ccccc1
CO[C@H]1OC[C@@]2(C)[C@@H]3C4=C(CN2C(=O)OC(C)(C)C)[C@H](C)[C@H](CO)[C@H](CO)[C@H]4CC[C@H]13
COC(=O)[C@@]1(Cc2ccc(OC)cc2)[C@H]2c3cc(C(=O)N4CCCC4)n(CCc4ccc(O)c(OC)c4)c3C[C@H]2CN1C(=O)c1ccccc1
